Source: PubChem BioAssay AID1347075 (National Center for Advancing Translational Sciences (NCATS), 2019)
About 5,500 (1.4%) of roughly 400,000 compounds were called active. Where a call stands in place of a potency, no number is given. Not shown: some 9% with an inconclusive outcome. Calls come from the whole dose curve; as a rule, active = well fitted cell-killing curve with a large enough effect; inconclusive = small, poorly fitted or top-dose-only effect, or effect the other way; inactive = flat fitted curve, though single readings scatter. The full list was thinned out, with actives kept by preference.

Assay: qHTS assay for MDR1-selective chemotherapeutics: Primary screen using the parental adenocarcinoma cell KB-3-1; note: nearly all actives have a fitted effect of over 60% in size
Conditions: KB-3-1 viability, CellTiter-Glo ATP luminescence, 72 h; series mostly up to 46.1 µM
How it was run: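 KB-3-1 cells, DMEM (no phenol red) + 10% FBS; compound by pin transfer, 72 h, 37 °C. Readout: CellTiter-Glo luminescence after 10 min. Data normalized, curve-fitted.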
Potency is the fitted concentration of half-maximal effect.

SMILES	Potency
CC1CCN(C(=O)c2cccc(S(=O)(=O)N3CCCc4ccccc43)c2)CC1	inactive
CCCN(CCC)c1c([N+](=O)[O-])c(=O)oc2ccccc12	inactive
CSc1cccc(NC(=O)CSc2ccccc2)c1	inactive
COc1ccccc1CNC(=O)C(Cc1ccccc1)NS(=O)(=O)c1ccc2c(c1)oc(=O)n2C (stereo not given)	inactive
N#Cc1ccc[n+](CC(=O)c2ccc(F)cc2)c1	inactive
Cc1cccc(C)c1NC(=O)CNC(=O)c1c(C)nn(-c2ccccc2)c1C	inactive
COc1cccc(CNC(=O)c2nnn(CC(=O)Nc3cc(C)ccc3C)c2N)c1	inactive
Cc1onc(-c2ccccc2Cl)c1C(=O)OCc1nnc(-c2ccccc2)o1	inactive
N#Cc1c(-c2cccs2)nc(SCC(=O)c2ccc(Br)cc2)[nH]c1=O	inactive
Cc1ccc(CNC(=O)c2cc(-c3ccccc3C)n(CC3CC(c4cccc([N+](=O)[O-])c4)=NO3)n2)cc1 (stereo not given)	inactive
COc1ccc(C2c3c(oc4ccccc4c3=O)C(=O)N2Cc2ccc3c(c2)OCO3)cc1 (stereo not given)	inactive
O=C(CCS(=O)(=O)c1cc(Br)cc2c1N(C(=O)C1CC1)CC2)Nc1ccc(C(F)(F)F)cc1	inactive
O=C(Nc1ccccc1Cl)N1CCC(CN2CCCCC2)CC1	inactive
COCCN(Cc1ccco1)C(=O)Cn1ncc2c([nH]c3ccccc32)c1=O	inactive
CCc1ccc(-c2nn3c(C)nnc3s2)cc1NC(=O)c1ccc(-c2cccc(Cl)c2)o1	inactive
COc1ccc(NC(C)=O)cc1NC(=O)CN1CCN(c2ccc(F)cc2)CC1	inactive
O=C(NCC(c1ccco1)S(=O)(=O)c1cccs1)c1ccc(F)cc1 (stereo not given)	inactive
Fc1ccccc1Oc1ncnc2c1oc1ccccc12	inactive
O=C1CCCC2=C1[C@@]1(CCC(c3ccccc3)C1)N=C(Nc1nc3ccccc3o1)N2 (stereo not given in full)	inactive
COC(=O)c1cc(NC(=O)CCS(=O)(=O)c2cc(Br)cc3c2N(C(=O)C2CC2)CC3)cc(C(=O)OC)c1	inactive
COc1ccc(-c2cc(-c3nc(-c4cc(OC)c(OC)c(OC)c4)no3)[nH]n2)c(OC)c1	inactive
C=CCSC1=C(C#N)C(c2cc(Br)c(O)c(OC)c2)CC(=O)N1 (stereo not given)	inactive
O=C(Cc1ccc([N+](=O)[O-])cc1)NCCc1ccc2c(c1)OCO2	inactive
COc1ccc(NC(=O)c2ccc3nc(C(C)C)oc3c2)cc1OC	inactive
Cc1[nH]c2ccccc2c1C(=O)C(=O)N(C)c1ccccc1	inactive
CCCc1c(-c2ccccc2F)ncn1Cc1ccccc1OC	20.6 µM (active)
Cc1ccc(CS(=O)(=O)c2ncc(Cl)c(C(=O)Nc3nnc(C)s3)n2)cc1	20.6 µM (active)

SMILES	Potency
COc1ccc(S(=O)(=O)Nc2ccc3oc(C)c(C(C)=O)c3c2)cc1	3.26 µM (active)
CN1C(=O)c2ccccc2Sc2ccc(NC(=O)Cc3ccc(Cl)cc3)cc21	inactive
CCOC(=O)c1ccc(NC(=O)Cn2c(=O)cc(C)c3c(C)nn(-c4cccc(F)c4)c32)cc1	inactive
O=C(Nc1cccc(Cl)c1)c1csnn1	inactive
O=C(Nc1ccon1)c1nc[nH]c1C(=O)NCc1ccccc1	5.8 µM (active)
Cc1cc2c(cc1C)C(c1cccc(OC(C)C)c1)CC(=O)N2 (stereo not given)	inactive
O=C1N(Cc2ccccc2)c2ccc(Cl)cc2C1(O)c1c[nH]c2ccccc12 (stereo not given)	inactive
CSc1nc(N(C)NC(=O)c2cccc(C)c2)c2ccccc2n1	0.184 µM (active)
Cc1ccc(NC(=O)c2cc(S(=O)(=O)NCCC3=CCCCC3)ccc2F)cc1C	16.4 µM (active)
COc1ccc(-n2c(SCC(=O)Nc3ccc(Cl)c(C)c3)nc3n[nH]c(C)c3c2=N)cc1	inactive
Cc1cc(C)c(C(=O)CSc2nc(C)cc(=O)[nH]2)c(C)c1	inactive
COC(=O)c1ccccc1S(=O)(=O)Nc1ccc(OC)cc1	inactive
CCn1c(/C=C/c2ccc([N+](=O)[O-])o2)nc2ccccc2c1=O	3.26 µM (active)
Cc1ccc2c(c1)-c1c(cnn1CC(=O)Nc1ccccc1C#N)CO2	inactive
C[N+](C)(C)CCNC(=O)c1c[nH]c2ccccc12	inactive
Cc1cccc(OCCSc2nc3ccccc3n2CC(=O)N2CCCCC2)c1C	inactive
CCCC(=O)Nc1cc(OCC)c(NC(=O)NC2CCCCC2)cc1OCC	inactive
CCOc1ccc(N(CC(=O)OC)S(=O)(=O)c2c(C)noc2C)cc1	inactive
CC(C)Cn1c(-c2ccc(S(=O)(=O)N3CCOCC3)cc2)csc1=Nc1cc(Cl)ccc1Cl	inactive
O=C(c1cccc(Cl)c1)N1CCN(CCc2ccncc2)CC1	inactive
CCOC(=O)C1=C(CCc2ccccc2)NC(=O)NC1c1ccc2ccccc2c1 (stereo not given)	23.1 µM (active)
O=C(NCCC1CCCCN1S(=O)(=O)c1cccs1)C(=O)Nc1ccc(F)cc1F (stereo not given)	23.1 µM (active)
COc1ccc(CC(=O)N2CC(=O)Nc3ccc(Br)cc3C2c2ccc(F)cc2)cc1OC (stereo not given)	inactive
O=C(NCC(c1cccnc1)N1CCc2ccccc21)c1cccc(C(F)(F)F)c1 (stereo not given)	inactive
Cc1ccc(C)c(S(=O)(=O)n2nc(C)c(S(=O)(=O)N3CCC(C)CC3)c2C)c1	inactive
COC(=O)c1c(C)oc(C)c1S(=O)(=O)NCc1ccc(Cl)cc1	inactive
CC(C)C(=O)Nc1cccc(NC(=O)c2ccc([N+](=O)[O-])cc2Cl)c1	inactive

SMILES	Potency
Cn1c(-c2ccco2)nc2cc3ccccc3cc21	18.4 µM (active)
COc1ccc(N2CCN(C(=O)COc3ccc4c(C)cc(=O)oc4c3)CC2)cc1	inactive
NCCCNC(=S)NCCCN(Cc1ccc(Cl)cc1)c1ccc(Br)cn1	inactive
CCc1cccc(C)c1NS(=O)(=O)c1cc(Br)cnc1N	inactive
COc1cccc(OCC(=O)NNC(=O)c2cnccn2)c1	inactive
CN(C)C1CN(Cc2cn(Cc3ccccc3)nn2)S(=O)(=O)C1 (stereo not given)	inactive
Cc1noc(C)c1S(=O)(=O)N(CC(=O)Nc1ccc2c(c1)OCCO2)c1ccc(C(C)C)cc1	inactive
Cc1cccc(CNC(=O)c2cnc3sc(N4CCCCC4)nn3c2=O)c1	inactive
COc1ccccc1CNC(=O)CCn1c(=O)sc2ccccc21	inactive
Cc1ccc(S(=O)(=O)N(C)C2(C)CCS(=O)(=O)C2)cc1 (stereo not given)	inactive
O=C(Nc1ccc2nc(SCC(=O)N3CCc4ccccc43)sc2c1)c1ccccc1F	inactive
NC(=O)C1(N2CCCCC2)CCN(C(=S)Nc2ccc(Cl)cc2)CC1	11.6 µM (active)
C=CC(=O)OCCOCCOCCOCCOC(=O)C=C	10.3 µM (active)
O=C(c1cnn2c1NC(=C1CC1)C=C2C(F)F)N1CCc2ccccc2C1	inactive
O=C(Nc1ccc2c(c1)CCC2)c1cccc(S(=O)(=O)N2CCN(c3ccc(F)cc3)CC2)c1	inactive
CCCCCn1c(=O)[nH]c2cc(C(=O)Nc3ccc(F)cc3)ccc2c1=O	inactive
COc1cc(OC)cc(C(=O)N[C@H](C(=O)OCC(=O)NC(C)c2ccccc2)C(C)C)c1 (stereo not given in full)	inactive
COc1ccc2sc(-c3ccc(S(C)(=O)=O)cc3)c(-c3ccc(C(N)=O)cc3)c2c1	inactive
CCc1ccccc1OCC(=O)Nc1ccc(C)c(S(=O)(=O)N2CCCCCC2)c1	18.4 µM (active)
CN(C)S(=O)(=O)c1ccc(C(=O)N(Cc2cccnc2)c2nc3c(F)cc(F)cc3s2)cc1	inactive
COc1ccccc1C(=O)Nc1nc2nc(-c3ccccc3)cc(=O)n2[nH]1	inactive
CSc1nc(-c2ccccc2)nc(C(Cl)Cl)n1	2.91 µM (active)
COc1cc2[nH]c(=O)n(Cc3ccc(C(=O)NCc4ccc(C)cc4)cc3)c(=O)c2cc1OC	inactive
COc1ccc(Cn2c(-c3ccc(Cl)cc3)c[n+]3ccccc23)cc1	3.66 µM (active)
CCN(CCCNC(=O)c1c(C)oc2ncn(CC(C)C)c(=O)c12)Cc1ccccc1	inactive
Cc1ccc(NC(=O)Cn2nnc(C(=O)NCc3ccco3)c2N)c(C)c1	inactive
O=C(c1ccc(C(F)(F)F)cc1)N1CCC(=O)N([C@H](COCc2ccccc2)Cc2ccccc2)CC1	inactive

SMILES	Potency
CCc1ccccc1OCCSc1nc(-c2cccs2)nc2cc(=O)[nH]n12	inactive
CSc1nn(Cc2cccc(C)c2)c(N)c1S(=O)(=O)c1ccccc1	inactive
O=C(/C=C/c1ccccc1)N1CCN(Cc2cc(=O)n3nc(-c4ccccc4F)sc3n2)CC1	inactive
CC(C)Oc1cccc(-c2cnc(N3CCC(C(N)=O)CC3)s2)c1	inactive
CN(O)C(=S)c1ccccc1	0.0052 µM (active)
CCN(CC)CCOc1ccc2c(c1)C(=NNC(=O)c1ccccn1)c1cc(OCCN(CC)CC)ccc1-2	14.6 µM (active)
COc1ccc2nc(N3CCN(C(=O)c4ccc([N+](=O)[O-])o4)CC3)sc2c1	16.4 µM (active)
Cc1ccc(OCC(=O)OCc2cc(=O)n3nc(C4CC4)sc3n2)cc1	inactive
COc1ccccc1CCNS(=O)(=O)c1cn(C)nc1C	inactive
O=[N+]([O-])c1ccccc1S(=O)(=O)Nc1cccc2cccnc12	inactive
Cc1ccc(Oc2c(C(F)(F)F)oc3c(CN4CCCCC4)c(O)ccc3c2=O)cc1	inactive
COc1ccc(C2CC(=O)N(Cc3ccccc3C)c3c2c(C)nn3-c2nc(C)cc(C)n2)c(OC)c1 (stereo not given)	inactive
COc1ccc2c(C)c(CCC(=O)NCc3ccc(OC)c(OC)c3)c(=O)oc2c1	inactive
Cc1ccc(CN2CCC(CNC(=O)c3cnn(-c4ccc(C)cc4)c3C3CCN(C(=O)OC(C)(C)C)CC3)CC2)cc1	16.4 µM (active)
CCCCOC(=O)CSc1ncnc2sc3c(c12)CCC(C)C3 (stereo not given)	inactive
CCc1ccccc1NC(=O)/C(=C/c1ccccc1)c1ccccc1	inactive
COc1ccc2sc(-c3ccc(S(C)(=O)=O)cc3)c(C#Cc3cncn3C)c2c1	inactive
COc1ccc(C2C(C#N)=C(N)Oc3cc(N)ccc32)cc1OC (stereo not given)	16.4 µM (active)
O=C(CCn1c(=O)c2ccccc2n(Cc2ccc(Cl)cc2)c1=O)NCc1ccc2c(c1)OCO2	inactive
COC(=O)c1sccc1S(=O)(=O)N(CC(=O)Nc1ccc(C)c(F)c1)c1ccc(C)c(C)c1	inactive
S=c1[nH]nc(-c2ccco2)n1/N=C/c1ccc(Br)s1	inactive
CN(C)C(=S)N=c1ssc(=S)n1Cc1ccco1	4.11 µM (active)
O=C(NCC(c1ccc(Cl)cc1)N1CCOCC1)c1ccccc1F (stereo not given)	inactive
CCn1c2c(c(=O)n3ncc(C(=O)N4CCN(c5ccccc5)CC4)c13)CN(Cc1ccc(OC)cc1)CC2	inactive
